Assay outcomes (PubChem BioAssay)
DRD3 antagonist = qHTS of D3 Dopamine Receptor Antagonist: qHTS. max response, negative = inhibition, %. actives 2.5% (n = 360,000). D(3) dopamine receptor (Homo sapiens), P35462. D3R cells, DiscoveRx beta-arrestin luminescence, antagonist mode; active compounds read low. AID 652054, 2013; in the data active means max response below about -50%; inconclusive means no clear call, values can overlap the other calls; further: on the % scale 0 is the no-effect control and ±100 the full control effect
Target sequence (P35462 whole entry, looked up): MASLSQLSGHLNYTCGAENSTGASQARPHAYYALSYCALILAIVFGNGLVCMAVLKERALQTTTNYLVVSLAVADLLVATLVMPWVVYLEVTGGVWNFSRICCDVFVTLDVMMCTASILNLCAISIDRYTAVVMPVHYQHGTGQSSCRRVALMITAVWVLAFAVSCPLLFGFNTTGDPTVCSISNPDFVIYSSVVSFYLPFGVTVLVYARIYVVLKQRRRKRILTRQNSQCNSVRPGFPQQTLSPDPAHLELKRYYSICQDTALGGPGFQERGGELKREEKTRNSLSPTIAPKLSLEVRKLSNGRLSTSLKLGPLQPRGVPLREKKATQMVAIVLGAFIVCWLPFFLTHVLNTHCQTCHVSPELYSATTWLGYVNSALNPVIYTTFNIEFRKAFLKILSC
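Cells expressing the human receptor were seeded at 1500 cells/well, incubated overnight at 37 degrees C in 5% CO2, then exposed to library compounds with dopamine controls for 90 minutes at 37 degrees C before luminescent detection.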
DRD3 agonist = qHTS of D3 Dopamine Receptor Agonist: qHTS; D3R DiscoveRx beta-arrestin cells, luminescence, 90 min; AID 652048, 2013; max activation, %; actives 0.58% (n = 410,000); in the data active means max activation above about 30%; further: 0% is about no effect
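Cells at 1500/well, incubated overnight, then treated with pinned compounds (dopamine as control) for 90 min at 37 degrees C. DiscoveRx reagent added for 30 - 60 minutes at room temperature; luminescence read.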
B2AR arrestin = qHTS assay of beta-arrestin-biased ligands of beta2-adrenergic receptor. beta-arrestin recruitment to beta2AR, cell-based reporter. Beta-2 adrenergic receptor (Homo sapiens), P07550. Potency, µM (top dose mostly 46.1 µM), for the others: at the highest dose activation, usual class: activators. actives 0.02% (n = 330,000). AID 492947, 2010; active means well fitted activation curve with a large enough effect; inconclusive means small, poorly fitted or top-dose-only effect;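 further: potency means the concentration at half of the fitted maximal effect; 0% = DMSO controls and full agonism = EC100 isoproterenol or metaproterenol; nearly all actives have a fitted effect of over 65% in size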
Giardia killer = Small Molecules that selectively kill Giardia lamblia: qHTS | Giardia lamblia trophozoite viability | activity change, % at 7.66 µM, hits read low | actives 0.15% (n = 340,000) | AID 540267, 2011; in the data active means activity change below about -80%; inconclusive means between about -30% and that limit;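 further: parasites exposed to compound for two days anaerobically before the ATP read; on the % scale 0 is the no-effect control and ±100 the full control effect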
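Media and compound were dispensed first, then trophozoites at 100 cells/well; plates sat 48 hrs at 37 deg C without oxygen before ATP luminescence reagent was added and read after 15-30 min at room temperature.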
* = called active by the depositor; ? = inconclusive; . = no result shown. This is a sample that favours compounds with a hit; in the whole collection about 2.8% have one here.

SMILES	DRD3 antagonist	DRD3 agonist	B2AR arrestin	Giardia killer
Cc1ccc(CCNC(=O)c2c[nH]c3ccc(S(=O)(=O)Nc4cccc(C(F)(F)F)c4)cc3c2=O)cc1	.	-4	.	.
CCCOc1cc(C)c(S(=O)(=O)N2CCOCC2)cc1C	.	.	3%	.
CN1CCN(C(c2ccc(C(F)(F)F)cc2)c2ccc3cccnc3c2O)CC1 (stereo not drawn)	?	-29	4%	9
COc1ccc(NC(=O)Cn2c(=O)n(-c3cccc(C)c3)c(=O)c3c2c2cc(C)ccc2n3C)cc1OC	.	2	.	.
CN1C2CCC1CC(OC(c1ccccc1)c1ccccc1)C2 (stereo not drawn)	?	-21	0%	1
Cc1ccc(S(=O)(=O)N2CCc3cc(C(=O)N(C)Cc4ccccc4)ccc32)cc1	.	3	.	.
C=C(CC[C@@H](O)C(C)(C)O)[C@H]1CC[C@]2(C)[C@@H]1CCC1[C@@]3(C)CCC(=O)C(C)(C)C3CC[C@]12C (stereo partly drawn)	19	43*	0%	0
O=C(NCCN1CCN(C(=O)c2ccc(Br)cc2)CC1)c1ccc(Br)cc1	-98*	-24	-1%	12
O=c1oc2ccccc2c(N2CCCC2)c1CN1CCCC1	-22	-18	0%	-8
Cc1nc2ccc(N)cc2c(=O)n1Cc1ccc(Cl)cc1	2	2	0%	5
CCN1CCN(c2oc(-c3ccccc3C)nc2S(=O)(=O)c2ccccc2)CC1	-83*	-36	0%	29
COc1ccccc1CC(=O)Nc1ccc(S(=O)(=O)N(C)C2CCN(C)CC2)cc1	-51*	-21	0%	3
COCC(=O)NC1CC2CCCC(C1)N2Cc1ccccc1 (stereo not drawn)	-77*	2	0%	3
O=C(NC1CCN(Cc2ccccc2)CC1)c1cccc(S(=O)(=O)Nc2ccc(F)cc2)c1	?	-25	2%	28
Clc1ccc(CN2CCc3c([nH]c4ccccc34)C2)cc1Cl	14	2	0%	-5
COc1ccc(C(=O)Nc2nnc(S(=O)(=O)N(C)c3ccc(Cl)cc3)s2)cc1OC	.	-18	.	.
CCOc1ccc(CNC2CCCc3ccccc32)cc1 (stereo not drawn)	-51*	-22	0%	9
CC(=O)C1=C(C)NC2=C(C(=O)c3ccccc32)C1c1ccccc1 (stereo not drawn)	-52*	-8	0%	4
O=C(c1ccccc1)N1CCN(CCc2ccccc2)CC1	-6	-19	0%	-2
Cc1ccc(NC(=O)c2ccc(CN3CCc4ccccc4C3)cc2)cc1	-85*	-11	0%	10
COc1cccc(NC(=O)N(CCCN2CCOCC2)C(C)c2cc3cccc(OC)c3o2)c1 (stereo not drawn)	?	-14	0%	2
CCOc1ccccc1NC(=S)NC(=O)CCCOc1ccc(Cl)cc1Cl	-109*	-6	-1%	3
Cc1occc1-c1nnc(SCC(=O)Nc2ccccc2-c2ccccc2)n1C	-57*	-4	0%	5
O=S(=O)(NCc1cccc(Br)c1)c1ccc(-c2cc(C(F)(F)F)on2)s1	.	-3	.	.
COc1ccc(N2C(=O)N3[C@H](c4cccc(C)c4)[C@@H]4C(=O)N(Cc5ccccc5)C(=O)[C@@H]4[C@]3(Cc3ccccc3)C2=O)cc1	-6	31*	-1%	-11
SMILES	DRD3 antagonist	DRD3 agonist	B2AR arrestin	Giardia killer
CCOc1ccc(-c2nn3c(-c4ccc(F)cc4)nnc3s2)cc1	-64*	-2	.	2
CCc1cc2c(-c3ccccc3)cc(=O)oc2cc1OC(C)C(=O)NCC1CCC(C(=O)O)CC1 (stereo not drawn)	114	44*	0%	-1
CCn1c(-c2ccc(C(C)(C)C)cc2)n[nH]c1=S	-30	-7	-1%	-20
CC(C)C(=O)OCC(=O)[C@@]12O[C@H](C3CCCCC3)O[C@@H]1C[C@H]1[C@@H]3CCC4=CC(=O)C=C[C@]4(C)[C@H]3[C@@H](O)C[C@@]12C	.	6	.	.
Cc1ccc(Cl)cc1NC(=O)CSC(N)=O	-68*	-1	0%	-9
COCc1cc(C)nc(N2CCNCC2)c1C#N	-56*	-7	0%	-9
O=C(O)C1CC=CCC1C(=O)N1CC=C(c2ccccc2)CC1 (stereo not drawn)	-62*	-12	0%	9
Oc1cccc(C=Nc2cccc3ccccc23)c1O	-75*	0	0%	-21
Cc1ccc(-c2nn(-c3ccccc3)c3[nH]c(=O)c(CNCc4ccccc4)cc23)cc1	-65*	-8	0%	13
c1coc(-c2ccc3ncnc(NCc4cccs4)c3c2)c1	.	.	0%	.
CCOC(=O)c1c(S(=O)(=O)N2CCC(C(=O)Nc3ccc(F)cc3F)CC2)c(C)n(C)c1C	.	6	.	.
Cn1c(=O)cc(SCC(=O)NCc2ccc(F)cc2)c2cc(Cl)ccc21	.	-12	.	.
COc1ccc(C2C=C(c3ccc(C)c(C)c3)Nc3ncnn32)c(OC)c1OC (stereo not drawn)	-68*	-14	0%	5
NS(=O)(=O)c1ccc(NC(=S)NCc2ccccc2)cc1	-12	0	4%	2
CCN(CC)CCNC(=O)c1[nH]c2ccc(OCc3ccccc3)cc2c1C	-86*	-9	0%	-8
O=C(Nc1ccc(F)cc1)c1cccc(N2CCCS2(=O)=O)c1	.	-9	.	.
COc1ccc(C2c3c(n(C)c4ccccc34)C(=O)N2CC(=O)Nc2ccccc2Cl)cc1 (stereo not drawn)	.	-3	.	.
CCc1ccc2[nH]c(=O)c(C(c3nnnn3CC3CCCO3)N3CCCc4ccccc43)cc2c1 (stereo not drawn)	8	38*	0%	1
Nn1c(CN2CCCCC2)nc2ccccc2c1=O	-91*	-12	0%	1
CCC(C)NCCOCCOc1ccc(Br)cc1 (stereo not drawn)	-17	-12	0%	-23
CC(=O)Nc1ccccc1NS(=O)(=O)c1ccccc1NO	.	.	.	2
C=C(C)C1CC=C(CN2CC(C)OC(C)C2)CC1 (stereo not drawn)	0	-10	0%	6
CC(C)(C)CNC(CO)C12CC3CC(CC(C3)C1)C2 (stereo not drawn)	-54*	-3	0%	?
O=C(Oc1ccc(Cl)c2cccnc12)c1cccc([N+](=O)[O-])c1	-72*	-26	-1%	6
CC(C)(C)c1ccc(/C=C(\c2nc3ccccc3[nH]2)S(=O)(=O)c2ccccc2)cc1	-66*	-10	.	4
SMILES	DRD3 antagonist	DRD3 agonist	B2AR arrestin	Giardia killer
CC(CN1CCCCC1)OC(=O)/C=C/c1ccccc1 (stereo not drawn)	-61*	-28	0%	5
COc1ccc(C(CNC(=O)COc2ccc(C)c(C)c2)N2CCCCC2)cc1 (stereo not drawn)	-100*	-17	0%	13
CCCCc1oc2ccc(NS(C)(=O)=O)cc2c1C(=O)c1ccc(OCCCN(CCCC)CCCC)cc1	.	-15	.	.
COc1cc(C(=O)NC(c2ccc(Cl)cc2)c2cc(Cl)c3cccnc3c2O)cc(OC)c1OC (stereo not drawn)	.	4	.	.
O=C(c1ccc(-c2ccccc2)cc1)c1ccc([N+](=O)[O-])cc1	.	.	0%	.
O=C(Cn1ncc(Cl)c(Cl)c1=O)N1CCN(Cc2ccccc2)CC1	-63*	-7	0%	18
CC(NC(=O)OCc1ccccc1)c1ccccc1 (stereo not drawn)	-10	1	.	4
